# Rows were chosen to be rich in hits. Some 6.2% of all compounds tested hit in one or more screens of this group.
# RORg inh: inhibitors of mouse ROR gamma transcriptional activity; P51450; Drosophila S2 Gal4-RORgamma UAS-luciferase reporter, 20 h; Potency, µM (doses to about 53.6 µM), for the others: at the top dose activity change, negative = inhibition, actives largely listed as inhibitors; hit rate 5.4% among 310,000; AID 2551; also: nearly all actives have a fitted effect of over 60% in size
# Target sequence (P51450 whole entry, looked up, the tested form may be a part): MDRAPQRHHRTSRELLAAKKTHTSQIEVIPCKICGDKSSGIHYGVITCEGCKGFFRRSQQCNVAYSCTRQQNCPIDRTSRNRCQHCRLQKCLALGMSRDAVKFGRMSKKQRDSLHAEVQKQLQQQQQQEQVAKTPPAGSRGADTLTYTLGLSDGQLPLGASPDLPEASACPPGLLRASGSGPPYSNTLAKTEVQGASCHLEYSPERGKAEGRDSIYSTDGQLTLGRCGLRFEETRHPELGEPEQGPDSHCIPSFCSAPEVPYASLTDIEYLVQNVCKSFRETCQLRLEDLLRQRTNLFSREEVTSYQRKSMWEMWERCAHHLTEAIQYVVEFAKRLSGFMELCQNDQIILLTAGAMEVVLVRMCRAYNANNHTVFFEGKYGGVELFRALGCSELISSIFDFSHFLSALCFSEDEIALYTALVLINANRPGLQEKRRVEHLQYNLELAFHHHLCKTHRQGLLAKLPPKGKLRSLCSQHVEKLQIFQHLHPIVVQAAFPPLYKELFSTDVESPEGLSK
#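 A Gal4/UAS one-hybrid system in insect cells: metallothionein-promoter Gal4–ROR gamma fusion plus Photinus luciferase reporter. Copper sulfate 700 uM final, 20 hr ambient incubation, luminescent detection after 10 min with reagent.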
# Gal4-VP16 FLuc: inhibits Gal4-VP16 luciferase reporter, ROR gamma counter-screen. hit rate 3.5% among 310,000. Drosophila S2 Gal4-VP16 UAS-luciferase, luminescence, 20 h. Potency, µM (highest dose often 53.6 µM), inactives show top-dose activity, negative = inhibition, usual class: inhibitors;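 also: Gal4-VP16 expression switched on by copper sulfate through the metallothionein promoter; nearly all actives have a fitted effect of over 50% in size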
# KinaseGlo FLuc: blocks Kinase-Glo luciferase, a counter-screen artifact | Q27757 | Kinase-Glo luciferase, ATP luminescence, 8 min | Potency, µM (highest dose often 38.3 µM), for the others: top-dose activity change, negative = inhibition, most hits filed as inhibitors | hit rate 0.28% among 200,000; also: nearly all actives have a fitted effect of over 60% in size
#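 Kinase-Glo luciferase light output from ATP and luciferin was measured with 10 uM ATP, within the enzyme's linear range. Buffer: 50 mM imidazole pH 7.2, 50 mM KCl, 7 mM MgCl2, 0.01% Tween 20, 0.05% BSA; luminescence read after 8 min at ambient temperature.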
# * marks the source's active call; other numbers are inactive results; ? = inconclusive; / = no result shown; [ ] = remark or other dose. Calls follow the shape of the dose curve; as a rule, active = well fitted curve in the direction sought with a large enough effect; inconclusive = small, poorly fitted or top-dose-only effect, or another doubt; inactive = no such curve, though single readings can be large; an effect the other way counts as inactive or inconclusive. % is scaled to controls: 0 for no effect and ±100 for the full control effect; potency is read from the fitted curve at half-maximal effect.
SMILES,RORg inh,Gal4-VP16 FLuc,KinaseGlo FLuc
Cc1ccc(C2(CC(=O)Nc3nccs3)CCOC(C(C)C)C2)cc1 (stereo not given),-88%,?,3%
O=C(c1cc2nc(-c3ccccc3)cc(-c3ccccc3)n2n1)N1CCN(C(=O)c2ccco2)CC1,30%,-4%[0.365 µM],4%
O=Cc1ccccc1-n1cccn1,1%,-9%,1%
O=c1oc2ccc(Cl)cc2nc1/C=C(\O)c1cccs1,8.9µM*,11µM*,/
CC(C)C(NC(=O)CNC(=O)OC(C)(C)C)C(=O)NCc1ccccc1 (stereo not given),-15%,3%,3%
O=C(NNC(=S)Nc1ccc(Cl)cc1Cl)C1CC1,?,?,-1%
CCc1ccccc1NC(=O)C/C(C)=N/NC(=O)COc1ccccc1C,11µM*,?,/
Cc1cccc(-[n+]2c(C)cc(C)c3c(=O)[nH]c(=O)[nH]c32)c1,42%,-13%,1%
COc1ccc(N=C(NN)c2ccc3ccccc3n2)cc1,10µM*,?,-1%
Cc1ccc(N2C(=O)N(c3ccc(C)cc3)C3CS(=O)(=O)CC32)cc1 (stereo not given),6%,2%[10 µM],-2%
COc1ccc(NC(=O)c2cc(-c3cccnc3)nc3ccc(C)cc23)cc1OC,?,?,-5%
COc1ccccc1C(C#N)c1cccc(Cl)n1 (stereo not given),-1%,1%,/
O=C(Cc1ccccc1)NCC(=O)N1CCN(c2ccccc2)CC1,-10%,0%,/
O=[N+]([O-])c1cccc(NC(=S)Nc2nc(-c3ccccc3Cl)cs2)c1,2µM*,2.5µM*,/
CCOc1cc(Cl)c(S(=O)(=O)NCc2ccccn2)cc1Cl,13µM*,20µM*,21%
O=c1ccc2cc3c4c(c2o1)CCCN4CCC3,-27%,-13%,-2%
Cc1cnc(C(=O)Nc2nccs2)cn1,3.5µM*,11µM*,-30%
Cc1cc(Cl)ccc1NC(=O)C1CCN(S(C)(=O)=O)CC1,0%,5%,3%
Oc1ccc(N=Nc2n[nH]c(-c3ccccc3)n2)cc1,?,-27%,-16%
Cc1nn(C(=O)c2c(-c3ccccc3)noc2C)c(C)c1N=Nc1cc(C(F)(F)F)cc(C(F)(F)F)c1,0%,-6%,/
CC(C)C(=O)NNc1ccc(C(F)(F)F)cn1,-3%,-11%,/
O=C(CCc1nnc2ccc(NCc3ccccc3)nn12)NCC1CCN(C2CCCC2)C1 (stereo not given),-2%,-1%,/
COc1ccc(NC(=O)CS(=O)(=O)c2cn(CC(=O)N3CCOCC3)c3ccccc23)cc1,7%,-10%,10%
O=C(CCCSc1nc2ccccc2s1)NC1=NCCS1,0.89µM*,4.5µM*,-1%
Cc1ccc(C(=O)NNC2=NCCC2)cc1,10µM*,18µM*,3%
SMILES,RORg inh,Gal4-VP16 FLuc,KinaseGlo FLuc
Brc1ccc(CNCc2cccs2)cc1,4%,2%,0%
O=C(Nc1ccc(S(=O)(=O)N2CCCC2)cc1)c1ccc(CN2CCc3ccccc3C2)cc1,5.6µM*,1.4µM*,1%
Cc1cnc(CNc2ncncc2-c2ccccc2CN(C)C)cn1,?,2%,-1%
Oc1ccc(/C=N/NC(=S)NCC2CCCO2)cc1 (stereo not given),?,2%,17%
Cc1ccccc1CN1CCC(Oc2ccc(C(=O)NCc3ccccn3)cc2)CC1,0%,1%,/
COC(=O)c1ccc(Oc2c(Cl)cccc2[N+](=O)[O-])cc1,7.9µM*,-28%,-2%
Cc1nn(C(C)C(=O)NCCCN2CCCCCC2)c(=O)c2cc3sccc3n12 (stereo not given),-21%,-7%,/
c1ccc2sc(-c3ccc4c(c3)OCO4)nc2c1,?,2.2µM*,13µM*
Cc1ccccc1SCC(=O)NNC(=O)c1ccccc1O,-22%,-9%,/
O=C(Nc1cccc(O)c1)c1cc(-c2ccc3c(c2)OCO3)on1,4µM*,1.4µM*,/
Cc1ccc(NC(=O)c2c(C)nn(-c3ccccc3)c2Cl)cc1,?,26%,1%
O=C(Cc1ccccc1)Nc1ccccc1N1CCOCC1,-1%,1%,-3%
S=c1nc(C2CCCCC2)n(-c2ccccc2)[nH]1,2.8µM*,-4%,-3%
COc1ccc(-n2c(=O)[nH]c3cc(C(=O)NCCc4ccc(Cl)cc4)ccc3c2=O)cc1OC,?,-30%,4%
N#CCCN(Cc1ccccc1)C(=S)Nc1ccccc1,-41%,4%,3%
Cc1ccn2cc(CSc3ccccc3)nc2c1,13µM*,8.9µM*,-8%
CCOC(=O)N1N=C(c2ccccc2)CC1(O)C(C)(F)F (stereo not given),2%,-1%,-1%
COC(=O)[C@@H]1CCCN1C(=O)[C@@H](NC(=O)OC(C)(C)C)C(C)C,10%,7%,/
Cc1cccc(N2CCN(C(=O)CSc3ccsc3[N+](=O)[O-])CC2C)c1 (stereo not given),3%[10 µM],-6%,-3%
Cc1ccc(/C=N/NC(=O)c2nnn(-c3nonc3N)c2CN(C)c2ccccc2)s1,18µM*,?,/
CCCCn1c(=N)n(CC(=O)c2ccc([N+](=O)[O-])cc2)c2ccccc21,1.3µM*,-17%,-2%
CCOc1ccc(N2C(=O)CC(Sc3nc(C)cc(C)n3)C2=O)cc1 (stereo not given),0%[10 µM],3%,-5%
COc1ccc(C(=O)Nc2nnc(S(=O)(=O)Cc3ccccc3)s2)cc1,-10%,0%,/
Cc1cccc(NC(=S)NCCc2ccc3c(c2)OCCO3)c1C,4µM*,?,-3%
CCOc1cc(/C=N/NC(N)=O)cc(Br)c1OCc1ccccc1,-12%,-5%,2%
SMILES,RORg inh,Gal4-VP16 FLuc,KinaseGlo FLuc
CC(Oc1ccc(Br)cc1)C(=O)Nc1nc(-c2ccccn2)cs1 (stereo not given),2.5µM*,3.2µM*,/
O=C(Nc1cccc(-c2cccc(Cl)c2)c1)C1CCN(Cc2ccccn2)CC1,20µM*,?,/
Cc1ccc(C(=O)Nc2nnc(C3CCCCC3)s2)o1,-13%,-16%,-5%
CCCNC(=O)c1nnsc1S(=O)(=O)c1ccc(Cl)cc1,1.1µM*,3.2µM*,-1%
COc1cc(SSc2cc(OC)cc([N+](=O)[O-])c2N)c(N)c([N+](=O)[O-])c1,?,-8%,/
CCNC(=S)N1CCN(c2ccccc2OCC)CC1,-7%,-7%,5%
CCCOc1ccc(Br)cc1-c1cc(-c2ccc(Cl)cc2)[nH]c1-c1ccncc1,-8%,-12%,1%
COc1ccccc1C(C(=O)NCc1ccccc1)N(C(=O)c1csnn1)C1CC1 (stereo not given),-1%,8%,/
OC1(C(O)(c2ccc(-c3ccccc3)cc2)c2ccc(-c3ccccc3)cc2)CCCCC1,/,/,-5%[7.66 µM]
COc1ccc(-c2cc(C(=O)N3CCOCC3)no2)cc1OC,-8%,12%,-4%
COc1cccc(C(=O)NNC(=O)C(=O)Nc2cccc3ccccc23)c1,-24%,-2%,/
